Test results taken from ChEMBL document CHEMBL3988442, “University of Dundee, Small-Polar-MMV Screening Library” (2021).

How the values were obtained:
[1] = target: T1, Aspartate--tRNA(Asp/Asn) ligase (Mycobacterium tuberculosis (strain ATCC 25618 / H37Rv)) (UniProt P9WFW3); assay: Assay for Asp RNA synthetase-1 from Mycobacterium tuberculosis; type: functional; set-up: scale not given: direction of the effect not stated beside the values; details: 30 µM; further: in the data most compounds retested in dose-response had high values
T1 sequence (whole entry): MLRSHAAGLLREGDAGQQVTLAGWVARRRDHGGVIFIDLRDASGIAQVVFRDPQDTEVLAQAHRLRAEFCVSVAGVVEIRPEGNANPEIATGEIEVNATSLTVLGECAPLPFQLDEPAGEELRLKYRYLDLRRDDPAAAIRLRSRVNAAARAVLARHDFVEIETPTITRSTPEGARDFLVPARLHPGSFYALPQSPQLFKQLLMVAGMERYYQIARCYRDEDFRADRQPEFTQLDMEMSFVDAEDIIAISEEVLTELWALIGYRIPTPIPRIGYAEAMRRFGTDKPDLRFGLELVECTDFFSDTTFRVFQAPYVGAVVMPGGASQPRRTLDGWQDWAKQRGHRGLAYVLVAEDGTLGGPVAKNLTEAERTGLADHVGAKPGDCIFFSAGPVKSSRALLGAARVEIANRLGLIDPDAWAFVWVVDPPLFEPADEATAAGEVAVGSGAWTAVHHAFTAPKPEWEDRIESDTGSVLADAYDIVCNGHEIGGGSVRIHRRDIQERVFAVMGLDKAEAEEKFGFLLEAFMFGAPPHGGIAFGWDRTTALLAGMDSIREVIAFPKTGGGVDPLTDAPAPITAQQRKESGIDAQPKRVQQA

[2] = target: Shiga toxin 2 (Escherichia coli O157:H7) (UniProt P09385+P09386); assay: E. coli 0.157:H7 Shiga Toxin SOP - stx2 screening assay; type: functional; set-up: scale not given: direction of the effect not stated beside the values; details: 30 µM

| Compound | Percent Effect [1] [%] | Percent Effect [2] [%] |
| --- | --- | --- |
| CCc1c(C(=O)NCC(=O)OCC2CC2)cnn1-c1ccc(C)cc1 | -5.03 | -6.36 |
| CCc1noc(C(C)N2CCC(NC(=O)c3ccc(C)s3)CC2)n1 (stereo not drawn) | 5.23 | -30.1 |
| NC(=O)C1CN(C(=O)Nc2ccccc2N2CCCCCC2)CCO1 (stereo not drawn) | 0.991 | 7.25 |
| Cn1ccc(C(=O)NCc2cccc(CN3CCCC3)c2)cc1=O | 1.53 | -46.4 |
| COC[C@@]12CC[C@@H](N3CCOCC3)C[C@H]1CCN(c1ncccc1Cl)C2 | -2.31 | 23 |
| CCOC(=O)N1CCN(C(=O)c2ccc3ccn(C)c3c2)CC1 | -0.585 | 1.39 |
| Cc1cccc(N2CCN(CCNC(=O)C(C)n3cncn3)CC2)c1 (stereo not drawn) | 2.75 | 15.6 |
| CC(C)(C)c1noc(CN2CCN(C(=O)c3cccs3)CC2)n1 | 0.425 | 6.49 |
| COc1ccc(CN2CC[C@@H](O)[C@@H]2Cc2ccccc2)cc1 | -0.406 | -47 |
| O=C(NC1CC1)N1CCc2ncnc(-c3ccncc3)c2CC1 | 5.15 | -28.2 |
| Cn1c(CN2CCOC(c3nc(C(C)(C)C)n[nH]3)C2)nnc1C1CC1 (stereo not drawn) | -5.04 | -21.1 |
| Cc1ccc2c(ccn2CCC(=O)NC[C@@H]2CCCN3CCCC[C@H]23)c1 | -0.958 | -5.27 |
| CC(C(=O)Nc1ncccn1)N1CCCN(c2nccs2)CC1 (stereo not drawn) | 0.767 | -54.2 |
| CCc1ccc(NS(=O)(=O)CC2=NC(=O)n3cccc3C2=O)cc1 | 0.755 | -77.4 |
| O=C(Cc1cccc(F)c1)NCCNCc1cccc(O)c1 | 4.95 | -12.7 |
| O=C(NCCNc1ccccn1)N1CCSCC1 | -5.89 | 16.3 |
| Cc1ccc(C)c(C(NC(=O)C(C)(C)C)c2cccnc2)c1 (stereo not drawn) | -1.21 | 1.8 |
| CC(C)c1cc(NC(=O)c2ccc(C(=O)NC(C)(C)C)cc2)[nH]n1 | -0.941 | -39.3 |
| Cc1ccc(-c2nc(CN3CCC(C(=O)N(C)C)CC3)cs2)o1 | 4.21 | -24.2 |
| Cc1nc(C2CCCN(C(=O)c3ccc(Cn4cccn4)o3)C2)no1 (stereo not drawn) | -5.64 | 12.3 |
| COCCN1C[C@H]2CC[C@@]3(N=C(C)N(CC4CC4)C3=O)[C@H]2C1 | 4.94 | -12.7 |
| Cc1nsc(C(=O)N2CCc3ccccc3C2)n1 | -2.11 | -13.9 |
| CCSc1ccc(C(=O)Nc2c(C)nn(C(C)C)c2C)cn1 | -2.39 | -37.7 |
| N#Cc1cccc(S(=O)(=O)N2CCCCC2CCN2CCCC2=O)c1 (stereo not drawn) | -2.87 | -20.4 |
| Cc1cnn(CC2CN(CC(=O)N3CCc4ccccc43)CCO2)c1 (stereo not drawn) | -4.75 | -15.5 |

| Compound | Percent Effect [1] [%] | Percent Effect [2] [%] |
| --- | --- | --- |
| Cc1cc(CN(C)C(=O)c2cc3c([nH]c2=O)CCCC3=O)no1 | 2.54 | 20.8 |
| O=S1(=O)N=C(SCc2ccc(Cl)cc2)Nc2ccc(F)cc21 | -0.189 | -5.93 |
| CCN1CCN(c2ccc(CNC(=O)c3ccc(Cl)o3)cn2)CC1 | -3.07 | -41.7 |
| N#Cc1ccccc1CN1CCCCC1Cn1cncn1 (stereo not drawn) | 0.359 | 25 |
| CCc1cnc2c(c1Nc1ccc(OC)cc1)c(=O)n(C)c(=O)n2C | 0.831 | -12.8 |
| CN1CCCc2cc(NC(=O)N3CCOC(C(N)=O)C3)ccc21 (stereo not drawn) | -0.684 | -77.6 |
| Cc1nc(CCNC(=O)N2CCC(Cc3cnn(C)c3)C2)cs1 (stereo not drawn) | -5.21 | -13.9 |
| Cc1cc(NC(=O)C(c2cccc(F)c2)N2CCOCC2)ccn1 (stereo not drawn) | 5 | -6.3 |
| CC(=O)Nc1cccc(OCCNC(=O)N(C)Cc2ccco2)c1 | -1.02 | -16.7 |
| Cn1cnc2c1CCN(CCS(=O)(=O)c1ccccc1)C2 | -1.69 | 0.397 |
| Cc1nccn1CC1CCCN1S(=O)(=O)Cc1ccccc1F (stereo not drawn) | 1.06 | -2.92 |
| Cc1ccc2oc(C(=O)N3CCCC(n4nc(C)cc4C)C3)cc2n1 (stereo not drawn) | -3.54 | 1.89 |
| COC(=O)CCC(=O)N1CCc2[nH]nc(-c3ccc4c(c3)OCO4)c2C1 | -1.06 | -8.22 |
| O=c1[nH]c2c(c(=O)n1C1CCCCC1)CCC2Nc1ccccc1Cl (stereo not drawn) | 4.33 | -5.14 |
| O=C(c1cccc(CNCC2CNc3ccnn3C2)c1)N1CCCC1 (stereo not drawn) | -1.15 | -3.83 |
| c1csc(N2CCCN(Cc3nc(C4CC4)no3)CC2)n1 | -1.91 | 12.8 |
| Cn1nc(C2CCCN(C(=O)CO)C2)cc1O (stereo not drawn) | 3.92 | 10.4 |
| Cc1ccc(N2CCCC3(COCCN(c4nccs4)C3)C2)nn1 (stereo not drawn) | -0.638 | -17.6 |
| Cc1cccc(CN2C[C@@H]3CN(C(=O)NC(C)C)C[C@@H]3C2=O)c1 | 0.565 | -52.1 |
| COc1ncccc1C(=O)NCC(C)Oc1cccnc1 (stereo not drawn) | -5.57 | -2.36 |
| CNC(=O)Nc1cc(-c2ccccc2C)nn1CCO | 10.9 | -22 |
| CC(C)C(=O)N1CCN(C(=O)c2cc(C(C)C)on2)[C@H]2CS(=O)(=O)C[C@H]21 | -1.39 | -14.2 |
| CCOc1ccccc1-c1noc(CN(C)Cc2cnn(C)c2)n1 | 2.13 | -14 |
| Cc1nn(-c2ccccc2)cc1C(=O)N1CCCN2CCCC2C1 (stereo not drawn) | -6.57 | -22 |
| Cc1noc(C)c1CNc1cc(N2CCCC2CO)ncn1 (stereo not drawn) | -7.32 | -11.6 |

| Compound | Percent Effect [1] [%] | Percent Effect [2] [%] |
| --- | --- | --- |
| COc1ccc(OCC(=O)NC(C)c2ccc(F)cc2)c(C(=O)O)c1 (stereo not drawn) | 0.691 | 12 |
| Cc1cc(CNC(=O)N2CCN(c3nc(C)c(C)s3)CC2)no1 | -1.96 | 24 |
| COc1cccc(OC)c1CN1CCC2(CC(Nc3ccncn3)C2)C1 (stereo not drawn) | 3.04 | 0.472 |
| CS(=O)(=O)N1CCCN(C(=O)c2ccc(Cn3ccccc3=O)o2)CC1 | 1.66 | 25 |
| CN(C)CCN1CCCC12CCN(C(=O)c1cnccn1)CC2 | 1.96 | 0.984 |
| CC(=O)N1CCN(C(=O)C2SCCc3sccc32)CC1 (stereo not drawn) | -0.324 | -46 |
| Cc1ccccc1C1(CNc2nnc(C)c(C)c2C#N)CCOCC1 | 2.96 | 18.2 |
| Cc1cc(C)n(C2CCCN(C(=O)c3ccc(NC4CC4)nc3)C2)n1 (stereo not drawn) | -1.9 | 27 |
| OC(CN1CCN(c2ncccn2)CC1)c1cccc(F)c1 (stereo not drawn) | -3.26 | -4.85 |
| CN1CCCC2(CCN(C(=O)CCn3cncn3)C2)C1=O (stereo not drawn) | -4.51 | 27.3 |
| COCCC(=O)Nc1ccnc(Oc2ccccc2)c1 | 13.9 | -27.8 |
| CCc1nnc2n1CCN(C(=O)c1ccc3nc(C)c(C)nc3c1)C2 | -2.42 | 7.1 |
| CC(C)c1nc(CC(=O)Nc2nc(CN3CCCCCC3)cs2)cs1 | -0.836 | -37.6 |
| CC(=O)Nc1nc(CN2CCCC2Cn2cncn2)cs1 (stereo not drawn) | -6.16 | -44 |
| COC(=O)CC(c1ccccc1)c1oc(C)cc(=O)c1O (stereo not drawn) | -2.11 | -6.67 |
| Cc1cccc2c1cnn2CCCNC(=O)CCCC(=O)O | 15.5 | -61.8 |
| CC(OCC(F)(F)F)C(=O)Nc1ccc(-n2cncn2)nc1 (stereo not drawn) | -0.432 | 13.4 |
| Cc1noc(C)c1CN1CCN(Cc2ccncc2)c2ncccc2C1 | -2.02 | 8.32 |
| COc1ccc(F)c(CN2CCC(c3cc(O)nc(C)n3)C2)c1 (stereo not drawn) | -6.3 | -8.55 |
| Cc1cc(C[C@@H]2COC[C@H]2NCc2ccccc2C(F)(F)F)on1 | 2.34 | -7.33 |
| O=S(=O)(Cc1ccccc1)NCc1ccco1 | -3.04 | 4.92 |
| CN1CCN(C[C@@H]2CN(C(=O)c3ccccc3C#N)C[C@@H]2CO)CC1 | -1.09 | -8.04 |
| O=C(NCN1CCc2ccccc2C1)c1cnccn1 | 8.37 | -18.9 |
| Cc1nc(CN2CCN(CC(=O)Nc3c(C)cccc3C)CC2)no1 | -3.29 | -6.23 |
